Experimental data from ChEMBL document CHEMBL1201862, “PubChem BioAssay data set” (2004).
The campaign covered roughly 420,000 compounds. About 64,000 (15%) were called active. About 27% were inconclusive and are not listed. No cut-off for these calls is given here. The entries come from a sample that favours actives as a whole.

Target: Tyrosyl-DNA phosphodiesterase 1 (Homo sapiens) (UniProt Q9NUW8)
Assay: qHTS for Inhibitors of human tyrosyl-DNA phosphodiesterase 1 (TDP1): qHTS in cells in absence of CPT.
Format: functional

Tyrosyl-DNA phosphodiesterase 1 (Homo sapiens), sequence (Q9NUW8 whole entry): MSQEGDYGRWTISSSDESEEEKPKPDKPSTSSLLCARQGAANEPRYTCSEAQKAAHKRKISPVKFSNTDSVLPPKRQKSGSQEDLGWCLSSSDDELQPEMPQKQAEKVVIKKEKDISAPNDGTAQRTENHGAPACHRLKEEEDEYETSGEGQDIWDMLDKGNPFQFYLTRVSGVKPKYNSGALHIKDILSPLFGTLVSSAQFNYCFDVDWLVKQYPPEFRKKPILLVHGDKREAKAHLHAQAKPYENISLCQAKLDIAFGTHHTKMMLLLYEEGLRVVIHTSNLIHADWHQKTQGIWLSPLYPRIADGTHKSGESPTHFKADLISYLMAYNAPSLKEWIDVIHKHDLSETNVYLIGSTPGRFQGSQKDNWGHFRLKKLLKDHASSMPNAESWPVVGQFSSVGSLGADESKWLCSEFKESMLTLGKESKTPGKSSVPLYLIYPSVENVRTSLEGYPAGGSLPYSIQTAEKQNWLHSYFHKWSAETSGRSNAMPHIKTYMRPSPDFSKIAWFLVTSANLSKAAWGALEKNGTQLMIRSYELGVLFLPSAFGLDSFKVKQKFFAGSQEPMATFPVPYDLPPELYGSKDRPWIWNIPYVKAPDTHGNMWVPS

Potency, active:
COc1ccccc1/C=C/C(=O)c1cccs1 5.96 µM
ICCCCN1C=S(CI)c2ccccc21 (stereo not drawn) 8.91 µM
Cc1cccc2c1N(CCCCI)C=S2C (stereo not drawn) 3.98 µM
COc1ccc(OC)c(/C=C/c2cccc3c2N(CCCCI)C=S3/C=C/c2cc(OC)ccc2OC)c1 (stereo not drawn) 7.08 µM
CC(C)C(C)c1cccc2c1NC=S2C(C)C(C)C (stereo not drawn) 5.62 µM
CN(C)c1ccc(/C=C/c2cccc3c2N(CCCCI)C=S3/C=C/c2ccc(N(C)C)cc2)cc1 (stereo not drawn) 15.8 µM
CCOc1ccc(N2C(=O)c3ccccc3N/C2=C\N2CCN(C(=O)c3ccco3)CC2)cc1 10 µM
O=C(/C=C/c1ccc(Cl)cc1)c1cccs1 7.5 µM
